ChEMBL document CHEMBL4513216, “Probing the Open Global Health Chemical Diversity Library for Multistage-Active Starting Points for Next-Generation Antimalarials” (ACS Infect Dis, 2020)
Screen size: about 68,000 compounds; about 2,700 (4%) showed an effect of 50% or more. The entries come from a sample that favours strong results as a whole.

Tested on: Plasmodium berghei
Assay: Screen against P. berghei liver stage (PbLuc), transformed with Luciferase, at 2uM
Assay type: functional, HepG2
Conditions: tested at 2 uM

Question: `Cc1cnc(CN2CCCC(c3nc4ccccc4n3C(C)C)C2)o1` (stereo not given) was tested. Which INHIBITION did it give?
Answer: 37.77%

Question: `Cc1nc(CNCC2CN(C)CCO2)cs1` (stereo not given) was tested. Which INHIBITION did it give?
Answer: -50.23%

Question: With `CCC(NC(=O)c1cccc(N2CCCC2=O)c1)c1ccc(OC)cc1` (stereo not given) as the molecule, how does the INHIBITION read?
Answer: 30.34%

Question: For `COc1nn(C)c2c1CCCN(C(=O)c1ccc(C)c(F)c1)C2`, which INHIBITION is on record?
Answer: -128.25%

Question: Which INHIBITION does the source give for `CN(C)C(=O)CCS(=O)(=O)Cc1cc(Cl)c2c(c1)OCCO2` here?
Answer: 48.21%

Question: For `CCC(=O)N1CCCC1C(=O)N1CCC(Cc2ccc(F)cc2)CC1` (stereo not given), which INHIBITION is on record?
Answer: 69.52%

Question: How did the INHIBITION turn out when `CCc1nnc2n1CCN(C(C(=O)N(CC)CC)c1ccccc1)C2` (stereo not given) was run?
Answer: 47.85%

Question: With `CC(=O)N1CCOC(c2cc(N3CC(O)C3)nc(C)n2)C1` (stereo not given) as the molecule, how does the INHIBITION read?
Answer: 18.8%

Question: `CC1CN(Cc2nc(Cc3ccccc3F)no2)CCN1C` (stereo not given) was tested. Which INHIBITION did it give?
Answer: 17.25%

Question: Which INHIBITION does the source give for `CN(CCCOc1ccccc1)S(=O)(=O)c1cnn(C)c1` here?
Answer: -2.63%

Question: With `O=S(=O)(Cc1ccccc1)c1nnc(N2CCCC2)s1` as the molecule, how does the INHIBITION read?
Answer: 44.37%

Question: `CCN(C)C(=O)c1ccc2c(c1)C(c1nc[nH]n1)CN2S(C)(=O)=O` (stereo not given) was tested. Which INHIBITION did it give?
Answer: 53.55%

Question: For `COc1cc(C)c(CN2CCc3nc4ccsc4c(=O)n3CC2)cc1C`, which INHIBITION is on record?
Answer: 36.56%

Question: For `O=C(NC1CC1)[C@H]1C[C@@H]2CCN(Cc3ccc4c(c3)OCO4)C[C@@H]2O1`, which INHIBITION is on record?
Answer: 14%

Question: For `CN(C)CCOCc1cncc2c1CCN(C(=O)C1CCOCC1)C2`, which INHIBITION is on record?
Answer: 26.48%

Question: With `CC(C)Cc1nc(CS(=O)(=O)c2ccccc2)no1` as the molecule, how does the INHIBITION read?
Answer: -5.66%

Question: For `c1cnc(N2CCC3(CCN(Cc4cccnc4)CC3)CC2)nc1`, which INHIBITION is on record?
Answer: 45.82%

Question: How did the INHIBITION turn out when `CCNC(=O)C(C)NC(=O)Nc1ccccc1SC(F)(F)F` (stereo not given) was run?
Answer: -16.18%

Question: With `CCS(=O)(=O)N1Cc2c(Cn3cccc3)nn(C(C)C)c2C1` as the molecule, how does the INHIBITION read?
Answer: -24.79%

Question: For `O=C(Cc1ccccc1)N1CCC2(CC(=O)N(c3ccsc3)C2)C1` (stereo not given), which INHIBITION is on record?
Answer: -54.51%

Question: Which INHIBITION does the source give for `Cc1ccsc1C(=O)NC1CCN(c2cnn(C)c2)C1=O` (stereo not given) here?
Answer: 20.14%

Question: With `CC1CS(=O)(=O)CCN1CCCc1ccc(Cl)cc1` (stereo not given) as the molecule, how does the INHIBITION read?
Answer: -15.12%

Question: With `CN(C)c1cc2c(nn1)CCN(C(=O)C1Cc3ccccc3S1)C2` (stereo not given) as the molecule, how does the INHIBITION read?
Answer: 65.77%

Question: Which INHIBITION does the source give for `CNC(=O)CCN1CCCC1c1ccccc1Br` (stereo not given) here?
Answer: 51.76%

Question: Which INHIBITION does the source give for `CC(=O)NC1CCCN(C(=O)Nc2nnc(C(C)C)s2)C1` (stereo not given) here?
Answer: 20.14%

Question: How did the INHIBITION turn out when `CCN(CC1CCCO1)C(=O)Nc1ccc(F)cc1OC` (stereo not given) was run?
Answer: 22.1%

Question: For `CCN1CCN(C(=O)c2scnc2C)CC1`, which INHIBITION is on record?
Answer: -25.82%

Question: For `Cc1ccc(Oc2ncccc2C(=O)O)c(C)c1`, which INHIBITION is on record?
Answer: 50.61%

Question: For `COCCN1C[C@@H]2CC[C@H]1CN(Cc1ccc3ccccc3n1)C2`, which INHIBITION is on record?
Answer: 50.32%

Question: For `Cc1cccnc1CN1CCOC(Cc2cccc3ccccc23)C1` (stereo not given), which INHIBITION is on record?
Answer: 31.05%
